Source: PubChem BioAssay
ALR inh: inhibitors of human ALR sulfhydryl oxidase, primary screen, biochemical, H2O2 detection, HRP-luminol luminescence, single point; FAD-linked sulfhydryl oxidase ALR (Homo sapiens), P55789; purified ALR, DTT oxidation; inhibition, % (test concentration not listed); 3.8% of 290,000 active; AID 485317, 2010;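 active = mean replicate inhibition above about 79%, with every replicate also reaching it, limit read from the data; inconclusive = only one of the two criteria met; inactive = mean below limit and not every replicate reaching it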
Target sequence (P55789 whole entry, looked up): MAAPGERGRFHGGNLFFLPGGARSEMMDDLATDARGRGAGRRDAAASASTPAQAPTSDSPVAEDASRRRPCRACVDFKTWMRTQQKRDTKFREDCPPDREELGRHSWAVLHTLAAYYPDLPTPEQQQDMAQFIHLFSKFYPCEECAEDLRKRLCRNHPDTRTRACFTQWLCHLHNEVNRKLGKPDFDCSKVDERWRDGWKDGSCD
A3A deaminase: APOBEC3A ssDNA deaminase inhibitors, primary screen, selectivity assay for APOBEC3G inhibitor project, biochemical, FAM/TAMRA oligo cleavage fluorescence; DNA dC->dU-editing enzyme APOBEC-3A (Homo sapiens), P31941; recombinant A3A, FAM/TAMRA ssDNA deamination fluorescence; inhibition, % at 20 µM; 0.41% of 330,000 active;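 active = at least 40% inhibition at 20 µM here, with at most 30% in a related deaminase screen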
Target sequence (P31941 whole entry, looked up): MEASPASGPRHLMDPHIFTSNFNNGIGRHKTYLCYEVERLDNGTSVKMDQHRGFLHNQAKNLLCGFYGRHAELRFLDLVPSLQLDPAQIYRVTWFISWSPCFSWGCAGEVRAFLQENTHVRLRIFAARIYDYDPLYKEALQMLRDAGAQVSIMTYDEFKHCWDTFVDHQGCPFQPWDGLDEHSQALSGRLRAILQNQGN
PfM18AAP inh-1: PfM18AAP inhibitors, malaria aminopeptidase, primary screen, biochemical, QFRET, recombinant enzyme. H-Glu-NHMec fluorogenic cleavage. M18 aspartyl aminopeptidase (Plasmodium falciparum 3D7). 1.2% of 290,000 active. inhibition, % at 7.35 µM. AID 1822, 2009;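 active = inhibition above the campaign mean inhibition over all tested compounds plus 3 SD, cut at about 28% in these data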
Yeast superoxide: reduction of superoxide in aged yeast, primary screen, HTS | AID 2690, 2010 | S. cerevisiae aged cells, superoxide DHE fluorescence; stronger effect = lower value | 0.18% of 330,000 active | superoxide response (% of plate mean), % at 10 µM;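 active = superoxide response under a set limit, about three screen SD below normal, cut at about 65% in these data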;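 note: yeast aged for seven days with compound at 30 °C before DHE staining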
A3G deaminase: APOBEC3G DNA deaminase inhibitors, primary screen, biochemical, fluorescence, single-stranded DNA substrate, uHTS; inhibition, % at 20 µM; 0.28% of 330,000 active; recombinant A3G, ssDNA deamination FAM/TAMRA fluorescence; DNA dC->dU-editing enzyme APOBEC-3G (Homo sapiens), Q9HC16;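 active = inhibition of at least 40% at 20 µM, with no more than 30% in the related APOBEC3A deaminase screen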
NRP1-CendR mod: modulators of CendR peptide binding to NRP-1, primary screen, biochemical, fluorescence polarization, uHTS; Neuropilin-1 (Homo sapiens), O14786; FAM-RPARPAR peptide binding to NRP-1; inhibition, % at 25 µM; 0.85% of 360,000 active; AID 602438, 2012;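 active = inhibition or corrected inhibition above about 18%, plus a signal ratio from 0.5 to 1.5, limit read from the data, passing the limit was not always enough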
PfM18AAP inh-2: PfM18AAP inhibitors, malaria aminopeptidase, confirmation, biochemical, QFRET, recombinant enzyme, triplicate; shares compounds with PfM18AAP inh-1; H-Glu-NHMec fluorogenic cleavage; inhibition, % at 7.35 µM; 28% of 2,400 active;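 active = mean inhibition over replicate wells above the hit cutoff set for the earlier primary screen, cut at about 29% in these data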
CTSL1 counter: cathepsin L1 inhibitors, retest, confirmation, counter-screen for PFM18AAP inhibitor project, biochemical, QFRET, triplicate; shares compounds with PfM18AAP inh-1; purified cathepsin L1, Z-Leu-Arg-MCA fluorescence; inhibition, % at 5.96 µM; 2,400 tested, under 10 active; AID 2178, 2009;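 active = average inhibition across replicates above the hit cutoff set in the earlier primary screen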
APOBEC3G confirm: APOBEC3G deaminase inhibitor retest, confirmation, biochemical, fluorescence, single-stranded DNA substrate, single concentration; shares compounds with A3G deaminase; recombinant A3G ssDNA deaminase, UDG/FAM-TAMRA fluorescence; inhibition, % at 20 µM; 72% of 890 active; AID 493152, 2011;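 active = inhibition reaching a set limit in any replicate at 20 µM, the limit being 80% of the first screen's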
UDG A3G counter: E. coli UDG inhibitors, confirmation, counter-screen for APOBEC3G inhibitor project, biochemical, single concentration, fluorescence, FAM/TAMRA oligo; 710 tested, under 10 active; shares compounds with A3G deaminase; inhibition, % at 20 µM; AID 504715, 2011; UDG counterscreen;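 active = compounds giving 40% or more inhibition at 20 µM in any one of the three replicates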;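 note: inhibitors lower the FAM signal released by uracil excision and alkaline cleavage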
Target sequence (P12295 whole entry, looked up): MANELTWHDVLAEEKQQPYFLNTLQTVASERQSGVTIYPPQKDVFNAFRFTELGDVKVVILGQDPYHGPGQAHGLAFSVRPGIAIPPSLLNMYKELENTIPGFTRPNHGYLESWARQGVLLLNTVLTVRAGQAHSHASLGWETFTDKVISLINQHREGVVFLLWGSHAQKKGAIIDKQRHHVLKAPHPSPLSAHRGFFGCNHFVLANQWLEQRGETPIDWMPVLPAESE
Numbers stand for hits; - = inactive; ? = inconclusive; . = no result given. Most compounds without a hit are left out; they make up all but 5.2% or so of the library.

SMILES	ALR inh	A3A deaminase	PfM18AAP inh-1	Yeast superoxide	A3G deaminase	NRP1-CendR mod	PfM18AAP inh-2	CTSL1 counter	APOBEC3G confirm	UDG A3G counter
O=C(CCCN1C(=O)C2CC=CCC2C1=O)Nc1ccccc1Cl (stereo not given)	-	-	-	-	-	-	.	.	.	.
Cc1ccccc1-n1sc2cc(F)ccc2c1=O	.	-	70	-	75	-	64	-	81	-
O=C(O)c1ccc2c(c1)NC(=O)C(N1CCCC1)S2 (stereo not given)	-	-	-	-	-	-	.	.	.	.
Cc1nc(SCc2ccc(O)c([N+](=O)[O-])c2)c([N+](=O)[O-])[nH]1	-	-	47	-	63	-	-	-	58	-
Cc1cc(C)nc(SSc2nc(C)cc(C)n2)n1	.	-	61	-	57	-	-	-	83	-
CCOC(=O)CC1C(=O)NCCN1S(=O)(=O)c1ccc(Cl)cc1Cl (stereo not given)	.	-	-	-	-	-	.	.	.	.
CC(=O)c1sc2nsc(SCCN3CCOCC3)c2c1N	?	-	60	-	62	-	-	-	59	-
COc1ccc(-c2ccc(C)cc2)cc1[C@H]1[C@@H]2C=CCC[C@@]2(C)C(=O)N1Cc1ccccc1	.	-	.	-	-	-	.	.	.	.
O=C(COc1cccnc1[N+](=O)[O-])Nc1c(Cl)cccc1Cl	-	-	.	-	-	-	.	.	.	.
O=c1c2c([N+](=O)[O-])cc([N+](=O)[O-])cc2sn1Cc1ccccc1	-	-	79	-	70	-	72	-	76	-
O=c1c2c([N+](=O)[O-])cc([N+](=O)[O-])cc2nc2ccccn12	-	-	-	-	-	-	.	.	.	.
CCCCCCCC(=O)N1c2ccccc2NC(=O)C1CC(=O)Nc1ccc(C(=O)O)cc1 (stereo not given)	-	-	-	-	-	-	.	.	.	.
O=c1c2ccccc2n2c(=S)[nH]nc2n1-c1ccccc1	-	-	45	-	58	-	-	-	69	-
O=C(CN1CCN(c2ccc(O)cc2)CC1)Nc1ccc2c(c1)OCCO2	78	-	38	-	62	-	-	-	-	.
FC(F)Oc1ccc(/C=N/n2c(Cc3ccc(Br)cc3)n[nH]c2=S)cc1	-	-	46	-	48	-	-	-	42	-
Cc1ccc(NC(=O)Cn2sc3nc(C)cc(C)c3c2=O)c(Cl)c1	-	-	67	-	72	-	45	-	92	-
COc1ccc(-n2nnc3c(SC(C(C)=O)C(=O)N(C)C)ncnc32)cc1 (stereo not given)	-	-	46	-	51	-	-	-	-	-
CCCCn1c(=O)c2ccccc2n2c(=S)[nH]nc12	-	-	32	-	40	-	-	-	71	-
c1cc(SSc2ccncc2)ccn1	-	-	62	-	65	-	50	-	71	.
Cc1cc(C)c2c(=O)n(CC(=O)Nc3ccc(Cl)cc3)sc2n1	-	-	57	-	82	-	47	-	93	-
COc1ccc(NC(=O)Nc2cc(C)cc(C)c2)cn1	-	-	-	-	-	-	.	.	.	.
Cc1cc(C)c2c(=O)n(CC(=O)N3CCC(Cc4ccccc4)CC3)sc2n1	.	-	56	.	43	.	-	-	58	.
COc1cc(/C=N/n2cc(-c3ccccc3)[nH]c2=S)cc(OC)c1O	.	-	62	-	46	-	48	-	85	-
C=CCOc1ccccc1CN1CCCC(CCC(=O)N(C)CCc2ccccn2)C1 (stereo not given)	-	-	-	-	-	-	.	.	.	.
NC(=O)C1CCN(c2ccc(S(=O)(=O)N3CCC(Cc4ccccc4)CC3)cn2)CC1	.	-	-	-	-	-	.	.	.	.
SMILES	ALR inh	A3A deaminase	PfM18AAP inh-1	Yeast superoxide	A3G deaminase	NRP1-CendR mod	PfM18AAP inh-2	CTSL1 counter	APOBEC3G confirm	UDG A3G counter
CCn1c(N)c(C(=O)NC)sc1=S	99	-	50	-	59	-	37	-	-	.
COc1ccc(CN2C[C@@H](CO)O[C@@H](n3cnc4c(N5CCN(c6ccccc6)CC5)ncnc43)C2)cc1	.	.	.	.	.	-	.	.	.	.
COc1cc(/C=C/C(=O)OCC(=O)Nc2ccccc2Cl)cc(OC)c1OC	-	-	-	-	-	-	.	.	.	.
Oc1ccc(/C=N/n2c(COc3ccccc3)n[nH]c2=S)cc1O	100	-	53	-	43	-	-	-	77	-
CCn1c2ccccc2c2cc(NC(=O)CN(C)CC(=O)Nc3ccc(N4CCOCC4)cc3)ccc21	-	-	-	-	-	-	.	.	.	.
CCOc1ccc(NC(=O)Cn2sc3nc(C)cc(C)c3c2=O)cc1	-	-	56	-	80	-	36	-	49	-
COC(=O)c1ccccc1NC(=O)CSc1nc(N)cc(N)n1	-	-	-	-	-	-	.	.	.	.
CCN(CC)c1ccc2c(C)c(Cl)c(=O)oc2c1	-	-	-	-	-	-	.	.	.	.
CC(/C=N/n1c(-c2cc(C)[nH]n2)n[nH]c1=S)=C\c1ccco1	98	-	36	-	61	-	-	-	73	-
CCCCCCn1c(SCC(=O)OC)nc2c1c(=O)[nH]c(=O)n2C	.	-	48	-	45	-	-	-	68	-
O=C(Cc1c(F)cccc1Cl)Nc1cc(S(=O)(=O)N2CCOCC2)ccc1N1CCCC1	-	-	.	-	-	-	.	.	.	.
Nc1nc(N2CCN(C(=O)c3ccco3)CC2)nc2ccc(Br)cc12	-	-	-	-	-	-	.	.	.	.
